# This is one part of a sample in which hits are shown more often than they occur.
# Methyltransferases = Primary Screen for Target Class Profiling of Small Molecule Inhibitors of Methyltransferases. purified enzyme, MTase-Glo SAH luminescence; stronger effect = lower value. calls only at 40 µM. 3.9% of 25,000 active. AID 1745853, 2022; call rule not given here
#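 Each enzyme was reacted with SAM and its substrate, with compounds tested once at 40 uM; SAH formed was read by MTase-Glo luminescence.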
# MTase-Glo counter = counter-screen for methyltransferase inhibitors: coupling enzymes without methyltransferase; shares compounds with Methyltransferases; MTase-Glo coupled enzymes, SAH conversion luminescence, no MTase; Potency, µM (highest dose often 57.3 µM), without a hit: top-dose activity change, negative = inhibition, hits mostly inhibitors; 6% of 180 active; AID 1745851; active means well fitted inhibition curve with a large enough effect; inconclusive means small, poorly fitted or top-dose-only effect; further: potency means the concentration at half of the fitted maximal effect
# Numbers without * were called inactive; i = inactive; ? = inconclusive; + = active, no number; [ ] = another dose, or the depositor's remark. On the % scale 0 is the no-effect control and ±100 the full control effect.
SMILES,Methyltransferases,others
CCOC(=O)Cc1ccc(NC(=O)N2Cc3c(sc4c3CCCC4)-n3cccc3C2c2ccccc2)cc1 (stereo not drawn),i,
COc1ccc(CN2C[C@@H](CO)[C@H](c3ccncc3)C2)c(OC)c1,+,MTase-Glo counter=3.8%
Fc1ccccc1CN1CCNc2cnc(OCc3cccnc3)cc2C1,i,
CCn1cc(CN2CCCC23CCN(c2cc(C)nc4ccccc24)CC3)c(C)n1,+,MTase-Glo counter=0.4%
COc1ccc(CNc2nc3c(-c4cccc(Br)c4)nnn3c3ccccc23)cc1,i,
CC(C)Cn1c(=O)c2ccc(C(=O)NC(C)C)cc2n2c(SCC(=O)Nc3ccc(F)cc3)nnc12,i,
CC(NC(=O)Cn1ccc2cc(S(=O)(=O)N3CCCC3)ccc21)c1ccccc1 (stereo not drawn),i,
O=C(Nc1ccc(Oc2cccnc2)cc1)C1CCN(CCCc2ccccc2)CC1,i,
COC(=O)c1cc2n(n1)CC(C)(C(=O)NC1CCC(C)CC1)N(c1ccc(C)cc1C)C2=O (stereo not drawn),i,
CN1CC2(CCN(C(=O)c3cccn3C)CC2)CC(c2ccccc2)C1=O (stereo not drawn),i,
Cc1cccc(OCC(=O)Nc2ccc3c(c2)C(=O)N(C)C2=NCCN23)c1,i,
CC1CCC2C(C(=O)O)=CC3CC(C)(C)CC132 (stereo not drawn),i,
CC(=O)N1CCC(C(=O)N2CCCC(c3nc4ncccc4[nH]3)C2)CC1 (stereo not drawn),i,
Cn1cccc1C(=O)N1CC[C@H](CO)[C@H](NC(=O)C2CC2)C1,i,
Cc1cc(F)ccc1-c1[nH]nc2ncc(-c3ccnn3C)nc12,i,
O=C(NC1CCCC1)c1ccc2c(c1)n(Cc1cccc(F)c1)c(=O)c1ccnn12,i,
CCC(C)NC(=O)c1ccc2c(=O)n(CCC(C)C)c3nn(CC(=O)N(C)c4ccccc4)c(=O)n3c2c1 (stereo not drawn),i,
O=C(CCc1ccccc1)N1CCNc2cnc(Nc3cccnc3)nc2C1,+,MTase-Glo counter=-1.2%[85.7 µM]
Cc1nn(C(=O)CCC(=O)N2CCC(Cc3nncn3CC3CC3)CC2)c2ccccc12,+,MTase-Glo counter=-0.8%
O=C(CCc1ccccc1)N1CCCC(CN2CCCC2)CC1 (stereo not drawn),i,
Cc1cnc(CCNC(=O)c2ccc(C#N)cc2)n1C1CC1,i,
O=C1CO[C@H]2CN(Cc3ncc[nH]3)C[C@H]2N1Cc1ccc(F)cc1,i,
Cc1cnc(CCNC(=O)Nc2ccc3c(c2)OCCO3)n1C1CCC1,+,MTase-Glo counter=-3.8%
COc1ccc2cc3n(c2c1)CC(C)(C(=O)NC1CCCC1)N(CCc1ccc(Cl)cc1)C3=O (stereo not drawn),i,
CC(=O)N1CC[C@H](c2nc3ccc(C#N)cc3[nH]2)C1,i,
SMILES,Methyltransferases,others
CCCN(C)C(=O)CCc1ccnc(N2CCOCC2)c1,i,
COc1ccc(C(=O)NCCc2ncc(C)n2C2CC2)cn1,i,
COc1ncccc1-c1cc2c(ccn2CC2CCN([S+](C)(=O)[O-])CC2)c(N2CCOCC2)n1,+,MTase-Glo counter=-0.8%
CCCCCC(=O)N(c1ccc(OC)cc1)S(=O)(=O)c1ccc2c(c1)n(C)c(=O)n2C,i,
C[S+](=O)([O-])NC1CCCN(Cc2ccc(-c3cncnc3)cc2)C1 (stereo not drawn),i,
COc1ccc(C(=O)NCCn2c(C)cnc2-c2ccccc2)cn1,i,
Oc1ccc(NCCN2CCCC2)cc1,+,MTase-Glo counter=-5.7%[114 µM]
CCCNC(=O)C1CCc2ncc(-c3ccc(OC)cc3)n2C1 (stereo not drawn),i,
N#Cc1ccccc1-c1cc2c(ccn2Cc2ccncc2)c(N2CCOCC2)n1,+,MTase-Glo counter=3.7%[85.7 µM]
Cc1cc2c(cc3n2CC(C)(C(=O)NC2CCCCCC2)N(CC(C)c2ccccc2)C3=O)o1 (stereo not drawn),i,
O=C(NCCN1CCN(c2cccc3ccc(O)cc23)CC1)c1ccc(F)cc1,i,
COc1ccc(NC(=O)N2CCn3cccc3C2C)c(OC)c1 (stereo not drawn),i,
COCCCNc1nc2c(-c3cccc(F)c3)nnn2c2ccc(Cl)cc12,i,
CCOc1ccc(CNC(=O)c2cc3n(n2)CC(C)(C(=O)NCCC(C)C)N(C)C3=O)cc1 (stereo not drawn),i,
N#Cc1cnc(N2CC3CCC(C2)N3CC(F)(F)F)s1,+,MTase-Glo counter=-2.0%[85.7 µM]
O=C(C1CCC1)N1CCC(Cc2nncn2Cc2ccccc2)CC1,i,
CCOCCCNC(=O)c1cc2c(=O)[nH]c(-c3ccccc3)cn2n1,i,
Cc1ccc(C)c(OCc2cc(C(=O)N3CCC(N4CCSCC4)CC3)no2)c1,i,
CC(C)CNC(=O)c1ccc2c(=O)n(CC(C)C)c3nn(CC(=O)Nc4ccccc4F)c(=O)n3c2c1,i,
COc1ccc(O)c(CN2CCCC(Nc3ccc(F)cc3)C2)c1 (stereo not drawn),i,
COc1cncc(Nc2ncc(-c3ccccc3OC)c3c2OCC3)c1,+,MTase-Glo counter=-2.8%[85.7 µM]
O=C(N[C@H]1C[C@@H](CO)N(CC2CCCCC2)C1)c1cccnc1,i,
COc1ccccc1CCNC(=O)c1cc2n(n1)CC(C)(C(=O)NC1CCCCCC1)N(C)C2=O (stereo not drawn),i,
COc1ccc(CN2CCCC(COc3ccccc3C(=O)NC3CC3)C2)c(OC)c1 (stereo not drawn),+,MTase-Glo counter=-5.3%
Fc1ccccc1Nc1ccnc(N2CC3CCC(C2)N3CC(F)(F)F)n1,i,
SMILES,Methyltransferases,others
CCCc1nc2c3ccccc3n(CC(=O)N3CCN(c4ccccc4OC)CC3)c(=O)n2n1,i,
Cn1nc(C(=O)N2CCCC(CN3CCOCC3)CC2)c2ccccc21 (stereo not drawn),i,
O=C1OCCC1CCC(=O)N1CCc2c(nc(-c3ccccc3)[nH]c2=O)C1 (stereo not drawn),i,
O=C(Cn1ccc2cc(S(=O)(=O)N3CCCC3)ccc21)NCc1ccc(F)cc1,i,
CC(C)Oc1ccc(CNC(=O)CNC(=O)C2(C)Cn3c(cc4ccccc43)C(=O)N2C)cc1 (stereo not drawn),i,
COc1ccccc1CN1C(=O)c2cc(C(C)(C)C)nn2CC1(C)C(=O)NCc1ccccc1 (stereo not drawn),i,
Cc1cccnc1NCCNC(=O)c1ccc(S(N)(=O)=O)cc1,i,
CC1CCC(NC(=O)C2(C)Cn3c(cc4occc43)C(=O)N2Cc2ccccc2Br)CC1 (stereo not drawn),i,
CN1C(=O)c2cc(C(=O)Nc3ccc(F)cc3F)nn2CC1(C)C(=O)NC1CCCCCC1 (stereo not drawn),i,
COc1ccc(NC(=O)c2cc3c(s2)CN(C2CCCC2)C3)c(OC)c1,i,
CN1C(=O)c2cc(C(=O)NCc3ccccc3)nn2CC1(C)C(=O)NCc1ccccc1 (stereo not drawn),i,
Cn1cnc(CN2CCNc3cc(Nc4ccccc4)ncc3C2)c1,+,MTase-Glo counter=3.3%[85.7 µM]
c1ccc(-c2[nH]nc3ncc(-c4cn[nH]c4)nc23)cc1,+,MTase-Glo counter=24.8µM*
Brc1cccc(-c2nnn3c2nc(NCC2CCCO2)c2ccccc23)c1 (stereo not drawn),i,
Cc1nn2c(c1-c1cccnc1N1CCOCC1)N(C(=O)c1cc3ccccc3n1C)CCC2,i,
